# JMJD2A Tudor: JMJD2A Tudor domain (human) inhibition. O75164. AlphaScreen JMJD2A-Tudor / H3K4me3 peptide binding. Potency, µM (doses to about 114 µM), hits mostly inhibitors. 4.4% of 390,000 active. AID 504339; further: nearly all actives have a fitted effect of over 50% in size
# BAZ2B inh: blocks human BAZ2B; AlphaScreen BAZ2B-H3K14Ac peptide displacement; 4.4% of 360,000 active; AID 504333; Potency, µM (top dose mostly 114 µM), hits mostly inhibitors; further: nearly all actives have a fitted effect of over 60% in size
#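 In this displacement format the biotinylated H3(5-23) peptide acetylated at Lys14 serves as ligand at 50 nM, with BAZ2B at 50 nM in PBS pH 7.4 containing 0.01% Tween-20. Donor and acceptor beads are 10 ug/mL final.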
# G9a block: G9a (human) methyltransferase inhibition; G9a H3K9 monomethylation, AlphaScreen, 2 h; AID 504332; Q96KQ7; Potency, µM (series often up to 102 µM), actives largely listed as inhibitors; 8.8% of 350,000 active; further: nearly all actives have a fitted effect of over 75% in size
# Target sequence (Q96KQ7 913-1193 limits assumed): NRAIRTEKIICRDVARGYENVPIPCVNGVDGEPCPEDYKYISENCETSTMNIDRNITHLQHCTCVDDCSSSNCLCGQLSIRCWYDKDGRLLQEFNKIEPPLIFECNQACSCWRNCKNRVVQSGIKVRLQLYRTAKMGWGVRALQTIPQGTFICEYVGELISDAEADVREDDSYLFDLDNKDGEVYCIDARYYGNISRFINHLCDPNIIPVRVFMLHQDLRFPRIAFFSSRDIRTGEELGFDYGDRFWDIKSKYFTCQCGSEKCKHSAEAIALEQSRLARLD
#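 Quantitative HTS format: methyltransferase activity on a biotin-tagged H3K9 peptide is measured by AlphaScreen, using a rabbit anti-monomethyl-H3K9 antibody with streptavidin donor and anti-IgG acceptor beads. Final levels are 20 nM enzyme, 500 nM peptide, 20 uM SAM; 2 h RT.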
# HP1b chromo inh: HP1-beta chromodomain-methylated histone interaction inhibition; 0.56% of 390,000 active; AlphaScreen HP1-beta / biotin-H3K9me3 peptide binding; Potency, µM (series often up to 114 µM), usual class: inhibitors; AID 540317; further: nearly all actives have a fitted effect of over 70% in size
# Target sequence (P83916 whole entry, looked up): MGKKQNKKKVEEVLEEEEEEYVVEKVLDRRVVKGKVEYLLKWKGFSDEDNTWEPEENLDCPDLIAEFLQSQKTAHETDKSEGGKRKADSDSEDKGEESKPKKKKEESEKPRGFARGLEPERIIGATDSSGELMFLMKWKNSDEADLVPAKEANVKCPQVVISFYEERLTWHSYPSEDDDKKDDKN
#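 AlphaScreen: HP1-beta (50 nM) preformed 30 min with biotin-H3(1-18)K9me3 peptide (50 nM) in PBS pH 7.4, 0.01% Tween-20. Compound added for 30 min at RT, then streptavidin donor/nickel chelate acceptor beads (10 ug/mL) for 30 min.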
# VDR inhibitor: vitamin D3 receptor (human) inhibition. P11473. VDR-SRC2-3 peptide fluorescence polarization, 2 h. Potency, µM, most hits filed as inhibitors. 0.93% of 400,000 active. AID 504847
#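 Inhibition of the VDR/SRC2-3 peptide interaction is quantified by fluorescence polarization. Compounds (23 nl, pintool) incubate with the reagents for 2 hours at ambient room temperature.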
# PLK1 PBD block: inhibitors of human PLK1 polo-box domain binding. P53350. Plk1 PBD binding of FITC phosphopeptide, fluorescence polarization. Potency, µM, most hits filed as inhibitors. 2.8% of 360,000 active; further: series mostly up to about 57 µM; nearly all actives have a fitted effect of over 65% in size
# Numbers stand for hits; – = inactive; ? = inconclusive; · = no result shown; ! = not confirmed by another sample; [ ] = dose if it differs, or a comment. An excerpt weighted towards active compounds, which were near 11% of everything screened. The call rests on the fitted dose curve; in most records, active means well fitted curve in the direction sought with a large enough effect; inconclusive means small, poorly fitted or top-dose-only effect, or another doubt; inactive means no such curve, though single readings can be large; an effect the other way counts as inactive or inconclusive.
SMILES,JMJD2A Tudor,BAZ2B inh,G9a block,HP1b chromo inh,VDR inhibitor,PLK1 PBD block
COCC(C)n1c(C)cc(C(=O)CSc2ncccn2)c1C (stereo not drawn),–,?,35µM,–,–,–
Cc1ccc(-c2cc(C(=O)N/N=C/C=C/c3ccccc3)n[nH]2)s1,–,–,–,–,?,6.7µM
Cc1ccc(NC(=O)Cn2c(=O)n(CCCCC(=O)NCCc3ccc(Cl)cc3)c(=O)c3ccccc32)cc1,–,–,–,–,–,·
COc1ccccc1-c1nc(S(=O)(=O)c2ccccc2)c(N2CCCCC2)o1,79µM,–,25µM,?,?,?
COc1ccc(Nc2cc(C(=O)NCc3cccnc3)c3ccccc3n2)c(OC)c1,·,?,45µM,·,·,·
C#CCOCCOCCOCCNc1nc(N2CCN(C(=O)[C@H](C)n3cc(CCC(=O)O)nn3)CC2)nc(N2CCN(C(=O)[C@H](Cc3ccc(O)cc3)n3cc(CCO)nn3)CC2)n1,–,·,·,–,–,–
CCOc1ccc(-n2c(Cc3cc(=O)[nH]c(=O)[nH]3)nnc2SCc2cccnc2)cc1,·,–,56µM,·,·,·
O=C(c1ccc(Br)cc1)c1sc(N2CCOCC2)nc1-c1ccccc1,–,–,–,–,?,–
CCOc1ccc(CNC(=O)C(CC)n2nc(C)n3c(cc4occc43)c2=O)cc1OC (stereo not drawn),–,–,50µM,–,–,–
c1ccc(Nc2nc(-c3ccccn3)cs2)cc1,?,39.8µM,–,–,–,–
Cc1cccc(NC(=S)NCc2ccc3c(c2)cc(C)n3C)c1C,35.5µM,35.5µM,–,?,–,–
C/C(CC(=O)N1CCN(C=O)CC1)=N\NC(=O)c1ccc([N+](=O)[O-])cc1,–,–,10µM,–,–,–
CCOC(=O)C(=O)N1CCN(c2cc3c(cc2[N+](=O)[O-])n(C)c(=O)n3C)CC1,–,50µM,–,–,–,–
COc1ccc(OC)c(CN2CCC(C(=O)N(C)CCc3ccc(OC)c(OC)c3)CC2)c1,22µM,–,·,–,–,–
O=C(Nc1cc(-c2ccc(Cl)cc2)no1)c1ccc(F)cc1,–,–,–,–,–,·
Cn1nnc2cc(NC(=O)N3CCN(c4ccccn4)CC3)ccc21,–,?,–[12.7 µM],–,–,–
CC(C)Cn1c(N)c(C(=O)COC(=O)Cc2cccc(C(F)(F)F)c2)c(=O)n(C)c1=O,?,–,–,–,–,–
CNC(=O)c1[nH]cnc1C(=O)NCC(=O)OC(C)(C)C,–,–,?,–,–,–
COC(=O)C(C)Sc1nnc(Cc2cc(=O)[nH]c(=O)[nH]2)n1-c1ccc(Cl)cc1 (stereo not drawn),·,–,?,·,·,·
CCOc1ccc(-n2c(SC(C)C(=O)OC)nc3c([nH]c4ccccc43)c2=O)cc1 (stereo not drawn),–,–,–,–,–,·
CCC(=O)Nc1ccc(NC(=O)Cc2ccccc2)cn1,–,?,56µM,–,–,–
COc1ccc(S(=O)(=O)N2CCCC2C(=O)Nc2nnc(-c3cccnc3)s2)cc1 (stereo not drawn),–,–,3.5µM,–,?,27µM
CC1(C)CC(=O)C(N=Nc2cc(S(=O)(=O)N3CCOCC3)ccc2Cl)=C(O)C1,–,56.2µM,50.1µM,–,–,–
C=C1c2cc(C)ccc2NC(=O)N1c1ccccc1,–,–,31.6µM,–,–,–
COc1ccccc1Nc1nc(N)nc(CN2CC(C)CC(C)C2)n1 (stereo not drawn),–,?,10µM,–,–,–
SMILES,JMJD2A Tudor,BAZ2B inh,G9a block,HP1b chromo inh,VDR inhibitor,PLK1 PBD block
CC1(c2ccccc2)CC(C)(C)N2C(=O)C(=O)c3cccc1c32 (stereo not drawn),?,28.2µM,?,–,?,–
O=C(Cc1cccc(F)c1F)NC1CCCN(Cc2ccc(Cl)cc2)C1 (stereo not drawn),–,–,–,–,–,?
CCCN1C(=O)/C(=C\C=C2\N(CC)c3ccccc3C2(C)C)SC1=S,8.91µM,3.55µM,·,?,–,?
CCc1nn2c(=O)cc(COC(=O)c3cccc(NC(=O)CCc4ccccc4)c3)nc2s1,–,–,–,–,–,·
c1ccc(CNc2ccc(N3CCOCC3)cc2)cc1,45µM,·,·,?,?,·
Cc1[nH]n(-c2ccccc2)c(=O)c1N=Nc1ccc(F)cc1,?,4.5µM,4.5µM,–,–,–
O=C(N/N=C/c1ccccc1C(=O)O)c1ccncc1,–,–,–,–,–,–
COc1ccc(C(=O)COC(=O)Cn2[nH]c(=O)c3ccccc3c2=O)c(OC)c1,–,–,?,–,–,–
CC(=O)Nc1cc(NC(C)=O)cc(-c2nc3ccccc3[nH]2)c1,–,50.1µM,–,?,–,–
COc1cccc(C(c2sc3ncnn3c2O)N2CCN(C(=O)c3ccco3)CC2)c1 (stereo not drawn),–,–,–,–,–,–

# Source: PubChem BioAssay
